Here are results for 17 compounds from ChEMBL document CHEMBL1961873, “Compounds: GSK PKIS; Assays: Nanosyn kinase panel” (2012).

For test [1], the target named is Tyrosine-protein kinase Fer (Homo sapiens) (UniProt P16591). To be noted: at 1 µM.
In test [2] the target is Tyrosine-protein kinase Fes/Fps (Homo sapiens) (UniProt P07332). Particulars: at 0.1 µM.
Test [3] shares this target. To be noted: at 1 µM.
The target of test [4] is Fibroblast growth factor receptor 1 (Homo sapiens) (UniProt P11362). Particulars: at 0.1 µM.
Fibroblast growth factor receptor 1 (Homo sapiens), sequence (P11362 22-822 limits assumed): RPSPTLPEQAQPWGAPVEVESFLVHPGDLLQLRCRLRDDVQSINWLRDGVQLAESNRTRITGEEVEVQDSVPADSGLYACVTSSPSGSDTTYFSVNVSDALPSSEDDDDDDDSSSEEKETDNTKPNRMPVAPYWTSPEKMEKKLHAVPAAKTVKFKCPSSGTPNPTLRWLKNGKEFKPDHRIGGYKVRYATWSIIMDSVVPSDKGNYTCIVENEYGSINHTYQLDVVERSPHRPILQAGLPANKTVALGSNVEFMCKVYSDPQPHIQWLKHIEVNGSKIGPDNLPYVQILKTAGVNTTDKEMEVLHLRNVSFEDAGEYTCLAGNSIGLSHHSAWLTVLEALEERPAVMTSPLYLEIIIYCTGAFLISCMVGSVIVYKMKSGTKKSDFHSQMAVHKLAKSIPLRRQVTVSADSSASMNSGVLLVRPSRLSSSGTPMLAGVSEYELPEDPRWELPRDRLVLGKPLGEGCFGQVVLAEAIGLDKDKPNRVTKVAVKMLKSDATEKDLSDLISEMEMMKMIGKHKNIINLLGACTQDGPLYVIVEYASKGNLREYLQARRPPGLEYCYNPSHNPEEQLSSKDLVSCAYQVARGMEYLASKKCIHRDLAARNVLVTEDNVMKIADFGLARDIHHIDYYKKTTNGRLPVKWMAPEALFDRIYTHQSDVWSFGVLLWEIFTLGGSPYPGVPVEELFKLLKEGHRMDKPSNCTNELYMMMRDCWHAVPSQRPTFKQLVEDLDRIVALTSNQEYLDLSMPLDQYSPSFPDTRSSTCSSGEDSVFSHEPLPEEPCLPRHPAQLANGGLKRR
Test [5] shares this target. To be noted: at 1 µM.
Test [6] has as its target Fibroblast growth factor receptor 2 (Homo sapiens) (UniProt P21802). To be noted: at 0.1 µM.
Test [7] has the same target. To be noted: at 1 µM.
Test [8] deals with Fibroblast growth factor receptor 3 (Homo sapiens) (UniProt P22607). Particulars: at 0.1 µM.
Fibroblast growth factor receptor 3 (Homo sapiens), sequence (P22607 23-806 limits assumed): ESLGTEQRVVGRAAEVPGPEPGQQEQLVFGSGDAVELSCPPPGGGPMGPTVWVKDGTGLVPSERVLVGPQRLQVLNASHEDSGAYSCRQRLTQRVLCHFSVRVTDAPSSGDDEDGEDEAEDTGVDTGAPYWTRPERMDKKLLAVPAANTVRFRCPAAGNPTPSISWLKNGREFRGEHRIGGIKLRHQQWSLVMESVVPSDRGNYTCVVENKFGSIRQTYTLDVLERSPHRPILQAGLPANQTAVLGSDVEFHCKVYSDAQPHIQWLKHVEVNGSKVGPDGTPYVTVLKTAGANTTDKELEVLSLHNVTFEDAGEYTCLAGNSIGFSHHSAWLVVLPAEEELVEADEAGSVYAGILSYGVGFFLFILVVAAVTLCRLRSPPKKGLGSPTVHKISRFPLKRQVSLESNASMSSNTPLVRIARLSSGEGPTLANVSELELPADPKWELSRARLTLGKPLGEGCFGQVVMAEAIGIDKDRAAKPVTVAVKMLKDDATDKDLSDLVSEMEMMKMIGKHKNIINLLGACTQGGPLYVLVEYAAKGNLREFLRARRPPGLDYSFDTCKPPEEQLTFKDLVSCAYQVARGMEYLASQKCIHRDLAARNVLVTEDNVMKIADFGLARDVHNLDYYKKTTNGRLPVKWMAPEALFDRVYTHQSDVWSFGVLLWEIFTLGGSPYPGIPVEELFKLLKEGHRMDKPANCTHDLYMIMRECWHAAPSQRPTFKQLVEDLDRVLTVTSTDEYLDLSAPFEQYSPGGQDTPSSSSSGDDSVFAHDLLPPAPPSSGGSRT
The target is the same in test [9]. To be noted: at 1 µM.
Test [10] deals with Fibroblast growth factor receptor 4 (Homo sapiens) (UniProt P22455). Particulars: at 0.1 µM.
Fibroblast growth factor receptor 4 (Homo sapiens), sequence (P22455 22-802 limits assumed): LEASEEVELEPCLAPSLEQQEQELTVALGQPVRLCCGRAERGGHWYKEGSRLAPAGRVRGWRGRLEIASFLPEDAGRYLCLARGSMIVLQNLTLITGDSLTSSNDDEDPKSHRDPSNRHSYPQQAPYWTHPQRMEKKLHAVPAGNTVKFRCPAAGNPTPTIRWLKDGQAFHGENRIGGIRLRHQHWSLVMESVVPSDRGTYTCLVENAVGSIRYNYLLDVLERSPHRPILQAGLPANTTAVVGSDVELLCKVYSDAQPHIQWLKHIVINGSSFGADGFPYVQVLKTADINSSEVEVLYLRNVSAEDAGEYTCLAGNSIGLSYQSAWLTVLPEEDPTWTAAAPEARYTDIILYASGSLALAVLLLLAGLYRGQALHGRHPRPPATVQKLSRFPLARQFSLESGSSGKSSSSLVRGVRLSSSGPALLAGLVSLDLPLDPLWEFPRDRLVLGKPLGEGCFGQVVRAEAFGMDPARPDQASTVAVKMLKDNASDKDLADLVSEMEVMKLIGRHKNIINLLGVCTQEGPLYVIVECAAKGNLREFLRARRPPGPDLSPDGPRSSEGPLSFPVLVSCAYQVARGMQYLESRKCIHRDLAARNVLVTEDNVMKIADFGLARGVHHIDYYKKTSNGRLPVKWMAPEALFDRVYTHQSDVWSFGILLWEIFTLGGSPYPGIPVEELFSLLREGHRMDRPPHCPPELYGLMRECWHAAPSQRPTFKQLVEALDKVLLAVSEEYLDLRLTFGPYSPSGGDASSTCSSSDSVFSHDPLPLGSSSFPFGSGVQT

Tyrosine-protein kinase Fer (Homo sapiens), sequence (P16591 whole entry, looked up): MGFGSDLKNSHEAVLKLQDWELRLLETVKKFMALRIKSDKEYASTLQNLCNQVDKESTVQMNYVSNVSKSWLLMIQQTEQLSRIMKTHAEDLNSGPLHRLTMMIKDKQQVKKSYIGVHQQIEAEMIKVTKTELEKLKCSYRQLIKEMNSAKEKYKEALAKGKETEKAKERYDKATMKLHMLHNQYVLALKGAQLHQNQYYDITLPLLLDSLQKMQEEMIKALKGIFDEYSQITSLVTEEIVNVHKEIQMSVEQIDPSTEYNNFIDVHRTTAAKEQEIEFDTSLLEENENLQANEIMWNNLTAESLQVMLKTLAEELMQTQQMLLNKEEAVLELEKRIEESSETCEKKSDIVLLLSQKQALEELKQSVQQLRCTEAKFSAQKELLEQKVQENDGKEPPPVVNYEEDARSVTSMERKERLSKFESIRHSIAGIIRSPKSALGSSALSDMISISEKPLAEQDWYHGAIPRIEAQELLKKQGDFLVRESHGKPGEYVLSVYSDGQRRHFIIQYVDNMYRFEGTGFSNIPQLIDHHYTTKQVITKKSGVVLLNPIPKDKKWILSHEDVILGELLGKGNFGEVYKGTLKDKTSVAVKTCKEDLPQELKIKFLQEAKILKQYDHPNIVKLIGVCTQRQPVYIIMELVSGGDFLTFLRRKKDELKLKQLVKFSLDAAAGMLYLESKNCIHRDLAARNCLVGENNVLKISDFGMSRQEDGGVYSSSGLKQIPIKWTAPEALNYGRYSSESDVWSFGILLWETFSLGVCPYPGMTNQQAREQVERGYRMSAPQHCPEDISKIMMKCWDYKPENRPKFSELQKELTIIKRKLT
Tyrosine-protein kinase Fes/Fps (Homo sapiens), sequence (P07332 whole entry): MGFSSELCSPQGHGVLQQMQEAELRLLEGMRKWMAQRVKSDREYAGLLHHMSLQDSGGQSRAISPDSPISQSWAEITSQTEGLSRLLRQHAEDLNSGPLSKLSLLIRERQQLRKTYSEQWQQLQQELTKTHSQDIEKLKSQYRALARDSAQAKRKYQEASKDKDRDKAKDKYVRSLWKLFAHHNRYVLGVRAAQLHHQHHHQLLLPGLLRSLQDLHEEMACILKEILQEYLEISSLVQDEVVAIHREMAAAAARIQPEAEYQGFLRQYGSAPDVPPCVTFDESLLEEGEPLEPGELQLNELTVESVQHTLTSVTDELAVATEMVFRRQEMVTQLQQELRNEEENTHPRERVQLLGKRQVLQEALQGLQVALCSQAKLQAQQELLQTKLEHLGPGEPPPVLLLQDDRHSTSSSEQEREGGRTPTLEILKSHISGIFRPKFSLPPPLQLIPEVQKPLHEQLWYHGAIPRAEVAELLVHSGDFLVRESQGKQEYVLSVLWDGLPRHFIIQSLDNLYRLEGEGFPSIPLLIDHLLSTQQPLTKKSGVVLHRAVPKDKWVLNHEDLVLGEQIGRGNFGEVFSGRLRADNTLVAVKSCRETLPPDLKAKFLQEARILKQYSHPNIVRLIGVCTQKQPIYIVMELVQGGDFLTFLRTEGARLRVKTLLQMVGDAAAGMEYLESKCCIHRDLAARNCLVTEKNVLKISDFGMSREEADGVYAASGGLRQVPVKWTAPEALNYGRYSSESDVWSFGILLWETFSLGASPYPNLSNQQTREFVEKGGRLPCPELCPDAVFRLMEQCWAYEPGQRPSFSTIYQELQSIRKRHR
Fibroblast growth factor receptor 2 (Homo sapiens), sequence (P21802 22-821 limits assumed): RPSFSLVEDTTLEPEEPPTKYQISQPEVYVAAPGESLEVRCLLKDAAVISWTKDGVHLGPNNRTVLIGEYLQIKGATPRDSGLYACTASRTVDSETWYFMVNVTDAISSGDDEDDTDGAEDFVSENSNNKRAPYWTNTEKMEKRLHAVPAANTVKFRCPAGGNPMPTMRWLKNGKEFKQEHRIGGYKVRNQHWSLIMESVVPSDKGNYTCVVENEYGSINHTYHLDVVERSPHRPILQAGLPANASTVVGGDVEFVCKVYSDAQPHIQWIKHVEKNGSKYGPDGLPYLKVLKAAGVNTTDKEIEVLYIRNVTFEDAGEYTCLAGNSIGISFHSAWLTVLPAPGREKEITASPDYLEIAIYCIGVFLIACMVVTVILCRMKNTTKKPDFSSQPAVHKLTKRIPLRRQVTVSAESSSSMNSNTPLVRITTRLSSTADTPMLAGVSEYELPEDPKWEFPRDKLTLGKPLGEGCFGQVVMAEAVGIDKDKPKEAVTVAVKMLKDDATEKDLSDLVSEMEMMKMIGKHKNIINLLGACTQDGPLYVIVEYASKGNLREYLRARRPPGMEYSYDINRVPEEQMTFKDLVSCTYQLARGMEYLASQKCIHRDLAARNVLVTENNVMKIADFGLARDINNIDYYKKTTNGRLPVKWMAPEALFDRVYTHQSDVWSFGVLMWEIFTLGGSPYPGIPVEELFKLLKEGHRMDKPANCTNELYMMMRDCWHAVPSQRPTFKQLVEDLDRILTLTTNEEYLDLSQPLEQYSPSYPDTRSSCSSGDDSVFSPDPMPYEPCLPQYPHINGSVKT

Consider `c1ccc(Nc2ncc(-c3ccccc3)o2)cc1`, for which the inhibition (usually the change of the read-out against control, counted positive when it falls) in test [1] was 0.57%; in [2], 3.92%; in test [3] it was 4.9%; in [4] it was -1.19%; in test [5] it was 8.3%; in test [6], 6.37%. The inhibition in test [7] came to 10.5%; in [8], 7.27%; in [9], 6.62%; in test [10], 2.33%.
Take `OCc1ccc(-c2nc(-c3ccccn3)c(-c3ccc4c(c3)OCO4)[nH]2)cc1`: the inhibition amounted to 5.49% in test [1]; 3.6% in [2]; 4.6% in test [3]; 5.91% in test [4]; 5.71% in test [5]; 5.49% in [6]. The inhibition in test [7] came to 10.1%; in test [8], 6.26%; in test [9] it was 7.28%; in test [10], 0.04%.
For the compound `CN1CCN(C(=O)c2ccc(NC(=O)Nc3ccc(N(C)c4ccnc(Nc5ccc(CS(C)(=O)=O)cc5)n4)cc3)cc2)CC1`, the inhibition in [1] is 63.9%; in test [2] it was 7.35%; in test [3], 43.4%; in test [4] it was 0.94%; in [5], 4.44%; in test [6], 6.7%. Also, the inhibition amounted to 12.8% in test [7], 4.9% in test [8], 5.11% in test [9] and 4.73% in test [10].
For the compound `CS(=O)(=O)CCNCc1nc(-c2ccc3ncnc(Nc4ccc(OCc5cccc(C(F)(F)F)c5)cc4)c3c2)cs1`, the inhibition came to 6.92% in [1]; 1.48% in [2]; 3.22% in test [3]; 2.15% in test [4]; 4.98% in test [5]; 6.08% in test [6]. In addition, the inhibition in test [7] was found to be 5.8%; in test [8] it was 4.91%; in test [9], 4.35%; in [10], 4.89%.
For the compound `NS(=O)(=O)c1ccc(N/N=C2\C(=O)Nc3ccc(Cl)cc32)cc1`, the inhibition in [1] was 7.24%; in test [2], 2.52%; in [3], 2.84%; in test [4], 1.63%; in test [5], 1%; in [6], 2.43%. The inhibition in [7] was 14.7%; in test [8], 5.81%; in test [9] it was 13%; in [10], -1.18%.
On to `Nc1nccc(-c2c(-c3ccc(F)cc3)nn3cc(C(F)(F)F)ccc23)n1`, for which the inhibition in test [1] was 7.28%; in test [2] it was 5.08%; in [3] it was 3.62%; in test [4] it was -4.71%; in [5], -0.05%; in test [6], 0.61%. The inhibition was 2.87% in test [7], 6.31% in [8], 1.74% in test [9] and -0.28% in test [10].
With `NS(=O)(=O)c1ccc(-c2cc3ccncc3cc2OCc2ccccc2)cc1`, the inhibition was 8.24% in [1]; 2.42% in test [2]; 4.62% in test [3]; 4.72% in [4]; 3.35% in test [5]; 2.27% in test [6]. Besides, the inhibition in [7] was 3.78%; in [8], 2.04%; in test [9], 2.76%; in test [10], -2.59%.
For `COc1cc(Nc2nccc(-c3cnn4ncccc34)n2)cc(OC)c1`, the inhibition in [1] was 58.6%; in test [2], 10.7%; in [3], 53.2%; in [4] it was -4.05%; in test [5], 7.3%; in test [6], 1.71%. Besides, the inhibition turned out to be 23% in test [7], 4% in [8], 20.5% in [9] and 1.2% in test [10].
As for `C[C@@H](Oc1cc(-n2cnc3ccc(OCC4CCN(C)CC4)cc32)sc1C(N)=O)c1ccccc1C(F)(F)F`, the inhibition in test [1] is 4.43%; in [2], -1.88%; in [3], -1.98%; in test [4] it was -9.02%; in test [5], 13%; in test [6], -3.05%. Moreover, the inhibition is 7.56% in test [7], -0.95% in test [8], 0.66% in test [9] and 0.86% in test [10].
`ON=C1CCc2cc(-c3nc(C4CCNCC4)[nH]c3-c3ccncc3)ccc21`: the inhibition in [1] is 0.21%; in test [2], 0.52%; in test [3], 0.86%; in test [4], -5.96%; in [5], -0.14%; in [6] it was -1.99%. Besides, the inhibition came out at 5.39% in [7], 3.1% in [8] and 2.75% in test [9].
For `NC(=O)c1sc(-n2cnc3ccccc32)cc1OCc1ccccc1Br`, the inhibition in test [1] was determined as 3.22%; in [2], 2.73%; in [3], 4.01%; in test [4], 6.09%; in [5], 6.22%; in test [6] it was 5.8%. Further, the inhibition in [7] is 4.79%; in [8], 5.69%; in test [9], 4.87%; in test [10] it was 1.18%.
As for `CN(C)C(=O)O[C@H]1CN[C@H](C#Cc2cc3ncnc(Nc4ccc(OCc5cccc(F)c5)c(Cl)c4)c3s2)C1`, the inhibition in test [1] is -0.03%; in test [2] it was 2.17%; in test [3], 3.06%; in [4] it was 2.33%; in test [5], 5.24%; in [6], 2.11%. Also, the inhibition in test [7] is 7.78%; in test [8], 5.3%; in test [9] it was 5.64%; in [10], 0.8%.
`Nc1nccc(-c2c(-c3ccc(F)cc3)ncn2CCCN2CCOCC2)n1`: the inhibition in [1] was 5.14%; in test [2], 3.13%; in test [3], 2.03%; in test [4] it was 1.48%; in [5] it was 1.16%; in [6] it was 2.81%. The inhibition in test [7] amounted to 5.14%; in test [8], 4.29%; in test [9], 2.08%.
As for `C[C@@H](Oc1cc(-n2cnc3ccc(OC[C@@H](O)CO)cc32)sc1C(N)=O)c1ccccc1Cl`, the inhibition in test [1] is 4.95%; in test [2], -0.94%; in [3], 0.05%; in test [4], -7.07%; in test [5], 0.72%; in test [6], -1.37%. Besides, the inhibition was 8.23% in test [7], 0.92% in test [8], 6.57% in test [9] and -1.57% in test [10].
Turning to `Cc1ccc(C(=O)NC2CC2)cc1-c1ccc2[nH]ncc2c1`, the inhibition in [1] was 0.05%; in test [2] it was -3.18%; in test [3], -3.34%; in test [4] it was -0.69%; in test [5], -5.16%; in test [6], -3.95%. Besides, the inhibition in test [7] is -3.78%; in test [8], -5.18%; in test [9], 0.28%; in [10] it was 1.43%.
On to `CN(C)CCCn1c(-c2nonc2N)nc2cnccc21`, for which the inhibition amounted to 3.54% in test [1]; 2.93% in test [2]; 2.95% in test [3]; 3.21% in test [4]; 3.42% in test [5]; 2.86% in [6]. The inhibition in [7] was 6.36%; in test [8] it was 6.01%; in test [9] it was 3.96%; in [10], -1.87%.
Regarding `O=C1Nc2ccccc2/C1=C/Nc1ccc2[nH]c(=O)[nH]c2c1`, the inhibition stood at 12.1% in test [1]; 4.03% in test [2]; 5.17% in [3]; 7.8% in test [4]; 16.5% in test [5]; 9.08% in [6]. For the same compound, the inhibition in test [7] came out at 35%; in [8], 10%; in [9] it was 33%; in [10], 1.89%.
